GC-A act: GC-A (human) enzyme activation. activation, % at 10 µM. P16066. HEK293 GC-A cells, cGMP TR-FRET, EC30 ANP; 0% at EC30 ANP, 100% saturating ANP. AID 1671463. actives 0.14% (n = 370,000); in the data active means activation above about 40%
MsrA inhibitor: inhibits bovine methionine sulfoxide reductase A. purified bovine MsrA, absorbance read-out. inhibition, % at 15.5 µM. actives 0.75% (n = 360,000). AID 651718;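 further: 0% = vehicle wells with enzyme and 100% = reference inhibitor wells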
NPR2 activator: GC-B (human) receptor activation. AID 1920062. activation, % at 10 µM. actives 0.11% (n = 370,000). HEK293-GC-B cells, CNP EC30, cGMP TR-FRET; 0% at EC30 CNP, 100% saturating CNP. P20594;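 active means activation at 10 µM reaching about 35% in either raw or pattern-adjusted values, limit read from the data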
m5-HT2A agonist: mouse HTR2A agonism via beta-arrestin recruitment; AID 624169; P35363; activation, % at 7.6 µM; actives 0.66% (n = 360,000); CHO-K1 mHTR2A beta-arrestin complementation, luminescence; percent of 30 µM serotonin response;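 active means activation above a run cutoff, the mean activation of all tested compounds plus 3 SD, cut at about 14% in these data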;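 further: 0% = plate median of compound wells and 100% = 30 µM serotonin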
bovine MsrA act: activators of bovine methionine sulfoxide reductase A. activation, % at 10.6 µM. purified bovine MsrA, absorbance read-out. actives 0.3% (n = 360,000); in the data active means activation above about 7.5%;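 further: 0% = vehicle and 100% = reference activator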
MsrA conf: confirmation of bovine MsrA inhibitors; shares compounds with MsrA inhibitor; purified bovine MsrA, absorbance read-out; inhibition, % at 15.5 µM; actives 41% (n = 2,300); AID 651822;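 further: coupled to thioredoxin reductase with NADPH and selenocystamine and DMSO as substrate; 0% = vehicle only and 100% = full effect of reference inhibitor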
Starred values were filed as active, the others as inactive; nt = not tested or not shown. The list is not random: actives were taken first. Their share in the collection is about 1.8%. Unless noted, no stated cut-off is given here; in the data, active means inhibition above about 4.5%; inactive means the rest.

SMILES | GC-A act | MsrA inhibitor | NPR2 activator | m5-HT2A agonist | bovine MsrA act | MsrA conf
Cc1cccc(NC(=O)CN2C(=O)CCSc3ccccc32)c1C | -17 | nt | -21 | nt | nt | nt
Cc1nn2c(=O)cc(CSc3ccccc3NC(=O)c3ccccc3F)nc2s1 | 0 | 4.7* | 3 | -4 | -5 | 3
Cc1ccccc1-c1n[nH]c(=S)n1/N=C/C=C/c1ccco1 | -2 | 4.7* | 1 | -1 | 0 | 5
COc1ccc(C=NNC(=O)NN=Cc2ccc(OC)c(OC)c2)cc1OC | 1 | 3 | 0 | 0 | -5 | nt
C[C@H]1[C@H](NC(=O)c2ccc(C(C)(C)C)cc2)CC[C@@]23CCCN2C(=O)CCC[C@@H]13 | -3 | nt | 2 | nt | nt | nt
CCC[C@H]1[C@@H](N)CC[C@@]23CCCN2C(=O)CCC[C@@H]13 | 3 | nt | -3 | nt | nt | nt
C[C@@H]1NC(=O)[C@H]2C[C@@]3(c4ccccc4)c4ccccc4N[C@H]3N2C1=O | -1 | nt | 3 | nt | nt | nt
O=C(CN1CCN(Cc2ccccc2)CC1)N/N=C/C=C/c1ccco1 | 0 | 5.8* | -9 | 3 | -9 | 4
O=c1oc2c(-c3ccc([N+](=O)[O-])cc3)cc(O)cc2s1 | 7 | 7.5* | 0 | -2 | 2 | 0
COc1ccc(C2/C=C\CN(C(=O)C3CCCCC3)CC(=O)N2Cc2ccc(F)cc2)cc1 (stereo not given) | -2 | 2 | -4 | 3 | -3 | nt
CC(C)(C)c1cc[n+](-c2[nH]c(=O)sc2/C=N/N=C(\[O-])c2cccnc2)cc1 | 0 | 5.4* | 3 | 1 | -3 | 5.9*
C(=N\Nc1nc2ccccc2s1)/c1ccco1 | 4 | 6.2* | -8 | 6 | -15 | 5.5*
Cc1c(OCC(N)=O)ccc2c(-c3ccccc3)cc(=O)oc12 | -3 | 31* | -3 | -8 | 1 | 40*
CCCCc1ccc2nc(NC(=O)c3ccco3)sc2c1 | -6 | nt | -9 | nt | nt | nt
CCCCCn1nnnc1C1(C)CCSCC(=O)N1Cc1ccco1 (stereo not given) | 0 | nt | 1 | nt | nt | nt
O=C(OCc1nc2scc(-c3ccccc3)c2c(=O)[nH]1)c1ccco1 | -1 | -1 | 0 | -2 | -3 | nt
COc1ccc(/C=C/C(=O)N2CCNC(=O)C2)c(OC)c1 | 1 | 4.8* | 2 | 10 | -9 | 3
CC(C)(C)c1ccc2c(c1)OC(C(=O)N/N=C\c1ccc(-c3cccc(C(=O)O)c3)o1)CO2 (stereo not given) | -8 | 1 | -5 | -1 | -2 | nt
CC(C)NC(=O)[C@]1(C#N)CC(=O)N(C)[C@@H]1c1ccccc1 | 1 | nt | -2 | nt | nt | nt
Cc1[nH]c(C(=O)N/N=C/c2ccc(C(=O)O)cc2)c(C)c1C(=O)N/N=C/c1ccc(C(=O)O)cc1 | 0 | 9.9* | 2 | 4 | -16 | 9.4*
CC(=O)OCCCN1CCC2(CCC(c3ccccc3)CC2)C1=O (stereo not given) | -3 | nt | 7 | nt | nt | nt
Cc1cc(/C=C(\C#N)C(=O)N2CCCCC2)cc(C)c1O | 0 | 4.8* | -1 | -2 | -5 | 3
COc1ccc(-c2cc(C(F)(F)F)n3nc(C(=O)N4CCOCC4)nc3n2)cc1 | -1 | 7.7* | 2 | -6 | -6 | 4.9*
O=C(CCc1nc(-c2ccccc2F)no1)NCCc1c[nH]c2ccccc12 | -3 | nt | -11 | nt | nt | nt
CCN(CC)c1ccc(/C=N/NC(=O)Cc2cccs2)c(O)c1 | 0 | 6.2* | 8 | 0 | -9 | 3
SMILES | GC-A act | MsrA inhibitor | NPR2 activator | m5-HT2A agonist | bovine MsrA act | MsrA conf
CC(C)(C)C(=O)OC12CCCN(C1)/C(=C/c1cccnc1)C2 (stereo not given) | 1 | nt | 3 | nt | nt | nt
CCN1/C(=C/C(C)=O)Sc2ccc(OC)cc21 | -2 | 5.5* | -1 | -1 | -4 | 4
COC(=O)c1cc2c(c3c4cc(C)ccc4n(S(=O)(=O)c4ccc(C)cc4)c13)C(=O)N(C)C2 | 0 | 1 | 6 | nt | nt | nt
c1cc2c3c(cccc3c1)NC1(CCCC1)N2 | -7 | 1 | 0 | 2 | -3 | nt
O=C(CN1C(=O)S/C(=C\c2ccccc2)C1=O)Nc1cc([N+](=O)[O-])ccc1O | 4 | 4.8* | -2 | 0 | -4 | 4.6*
COCCNC(=O)/C(C#N)=C/C=C/c1ccccc1 | -2 | 7.1* | -5 | 1 | -4 | 5.3*
COc1ccc(/C=C/C(=O)OCC(=O)Nc2ccc(S(N)(=O)=O)cc2)cc1OC | -4 | 4.8* | 0 | 5 | -7 | 2
O=C(NCC(c1ccccc1)c1ccccc1)[C@H](Cc1c[nH]c2ccccc12)NC1(C(=O)NC2CCCCC2)CCCC1 | -14 | nt | -13 | nt | nt | nt
N#Cc1ccccc1N1CCN(C(=O)C2CCN(c3ncnc4c3sc3cccc(F)c34)CC2)CC1 | -3 | nt | 2 | nt | nt | nt
O=C(NCCc1nc2ccccc2[nH]1)c1ccc(Br)o1 | -5 | 1 | 1 | -11 | 0 | nt
O=C(O)c1cccc(NS(=O)(=O)c2ccc3nnn(O)c3c2)c1 | -1 | 0 | 2 | 2 | -5 | nt
CCOC(=O)N1CCN(C(=O)C[C@H]2C[C@@]3(C(=O)OC)C(=C[C@H](COCc4ccccc4)O[C@@H]3C)N(CCc3ccc(OC)c(OC)c3)C2=O)CC1 | 6 | nt | 6 | nt | nt | nt
COc1ccc(/C=C/C(=O)Nc2ccncc2)cc1OC | -3 | 5.8* | 0 | -4 | -8 | 4
COc1ccc(C(=O)OCCCN(C)C2CN(Cc3cn(Cc4ccc([N+](=O)[O-])cc4)nn3)S(=O)(=O)C2)cc1OC (stereo not given) | 3 | nt | 2 | nt | nt | nt
O=C(Nc1ccc(F)cc1)OCCCN1C(=O)CCC12CCCCC2 | 0 | nt | 0 | nt | nt | nt
O=C1NC(N2CCOCC2)=N/C1=C/c1ccc2c(c1)OCO2 | -6 | 4.9* | -4 | -3 | -4 | 3
O=C(CCN1C(=O)S/C(=C/c2ccccc2)C1=O)Nc1ccc(C(=O)O)c(O)c1 | 4 | 5.7* | -2 | 0 | -6 | 2
Cc1nn2c(=O)cc(CSc3ccccc3NC(=O)c3ccccc3)nc2s1 | 3 | 17* | 5 | -6 | 2 | 13*
COc1c(F)cccc1C1=CC(=O)C[C@H](c2ccc3c(c2)OCO3)C1 | 13 | 7.1* | 4 | -2 | -1 | 3
Cc1c(N2C(=O)CS/C2=N\N=C\c2ccc(Cl)cc2)c(=O)n(-c2ccccc2)n1C | 2 | 1 | 2 | 0 | -3 | nt
O=C(c1nc2nc(-c3ccccc3)cc(C(F)(F)F)n2n1)N1CCCCC1 | 8 | 1 | 2 | 1 | -4 | nt
O=C1NC(=S)N/C1=C/c1cccn1-c1ccc([N+](=O)[O-])cc1 | -5 | 5.1* | -3 | -2 | -10 | 1
COc1ccc(C2=NS(=O)(=O)N(C)C(C(=O)N3CCN(C)CC3)=C2)cc1 | -2 | 5.9* | -1 | -4 | -4 | 3
CC(=O)Nc1ccc(/C=N/NC(=S)NC(C)C)cc1 | 8 | 8.9* | 4 | 0 | -1 | 4

Compound activity from PubChem.
